Source: PubChem
The list is not random: actives were taken first. Their share in the collection is about 4.1%.
hcDAF12 agonist: H. contortus DAF-12 activation, primary screen; HEK293 hcDAF-12 lit1-tk-luc reporter, luminescence; 0% DMSO, 100% Δ7-dafachronic acid; activation, % at 6.8 µM; 370,000 tested, 1.4% active; AID 652067;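 active means activation above the mean of all tested compounds plus 3 SD, cut at about 5.5% in these data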;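 further: 100% = response to 3 µM Δ7-dafachronic acid high control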
hgDAF-12 ag: activates the H. glycines DAF-12 receptor ligand-binding domain | 370,000 tested, 1.8% active | activation, % at 6.8 µM | HEK293 GAL4-hgDAF12 UAS-luciferase reporter, agonist luminescence; normalized to butyrate control;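 active means activation above a cutoff set at the mean of all screened compounds plus 3 SD, cut at about 10% in these data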;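 further: 0% = DMSO wells and 100% = sodium butyrate wells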
DAX1 inh-1: inhibitors of DAX1 repression of SF-1 activated StAR promoter. inhibition, % at 6.8 µM. AID 652010. 370,000 tested, 1.1% active. HEK293T StAR-luciferase reporter, SF-1/DAX-1 repression relief;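 active means inhibition above the mean over all tested compounds plus 3 SD, cut at about 3.6% in these data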;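 further: 0% = DAX-1 cells with DMSO and 100% = cells lacking DAX-1 with DMSO; higher inhibition means more luminescence from relief of DAX-1 repression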
DAX1 inh-2: NR0B1 (DAX1) inhibition; P51843; HEK293 Gal4-DAX1 luciferase reporter, luminescence; inhibition, % at 6.75 µM; 340,000 tested, 0.99% active; AID 504766;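 active means inhibition above the mean over all tested compounds plus 3 SD, cut at about 4.2% in these data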;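 further: 0% = DAX1-transfected cells with DMSO and 100% = empty-vector control cells with DMSO; inhibition shows as a rise in luminescence from relieved DAX1 repression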
ssDAF12 agonist: activates DAF-12 receptor from parasite S. stercoralis. 370,000 tested, 1% active. HEK293 ssDAF-12/GRIP1 lit1-tk-luc reporter, luminescence; % of 3 µM dafachronic acid response. activation, % at 6.8 µM;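 active means activation above the mean over all tested compounds plus 3 SD, cut at about 0.9% in these data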;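 further: 0% = DMSO-only wells and 100% = 3 µM delta7-dafachronic acid wells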
DAX1 inh confirm: NR0B1 (human) inhibition, confirmation; shares compounds with DAX1 inh-1; HEK293T StAR-promoter luciferase reporter, SF-1/DAX-1 repression; inhibition, % at 6.8 µM; 2,400 tested, 87% active; AID 652134;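 active means inhibition above the average of every tested compound plus 3 SD, cut at about 3.8% in these data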;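 further: 0% = DAX-1 cells with DMSO and 100% = no DAX-1 control cells with DMSO; active compounds raise luminescence by relieving repression of the StAR reporter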
Target sequence (P51843 whole entry, looked up): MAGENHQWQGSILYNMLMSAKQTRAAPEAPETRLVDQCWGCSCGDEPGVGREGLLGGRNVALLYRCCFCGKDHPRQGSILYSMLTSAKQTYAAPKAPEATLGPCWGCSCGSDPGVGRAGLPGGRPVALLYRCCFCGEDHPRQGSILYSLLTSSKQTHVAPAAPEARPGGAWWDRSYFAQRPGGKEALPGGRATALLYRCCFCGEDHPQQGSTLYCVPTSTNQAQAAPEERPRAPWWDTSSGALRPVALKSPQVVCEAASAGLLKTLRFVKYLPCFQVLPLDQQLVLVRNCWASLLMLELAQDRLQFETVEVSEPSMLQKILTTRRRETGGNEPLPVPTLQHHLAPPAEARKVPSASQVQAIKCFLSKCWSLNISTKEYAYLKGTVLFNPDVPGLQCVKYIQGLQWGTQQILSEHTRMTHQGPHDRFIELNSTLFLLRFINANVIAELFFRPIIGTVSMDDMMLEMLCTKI
SF1 mutant ctr: nonselective inhibitor or artifact in SF-1 mutant DAX1 counter-screen. 2,400 tested, 78% active. AID 652136. inhibition, % at 6.8 µM. HEK293 StAR-luciferase, SF-1 AF2 mutant, luminescence. shares compounds with DAX1 inh-1;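 active means inhibition above the mean of all tested compounds plus 3 SD, cut at about 3% in these data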;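 further: 0% = DAX-1 transfected cells with DMSO and 100% = cells without DAX-1 with DMSO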
LXR ag: counter-screen for hcDAF-12 agonists: agonists of human LXR-beta. shares compounds with hcDAF12 agonist. HEK293 Gal4-LXR tk-luc reporter, luminescence, 24 h; normalized: DMSO 0%, positive control 100%. activation, % at 6.8 µM. 3,400 tested, under 10 active. AID 743027;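 active means mean percent activation of the reporter above a cutoff set as the average over tested compounds plus their standard deviation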
hcDAF12 ag: confirmation of H. contortus DAF-12 agonists | 3,400 tested, 61% active | HEK293 hcDAF-12 lit1-tk-luc reporter, luminescence; % of Δ7-dafachronic acid response | AID 743032 | shares compounds with hcDAF12 agonist | activation, % at 6.8 µM;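 active means mean activation across triplicate tests above the threshold derived from the earlier primary screen, cut at about 5.5% in these data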;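 further: 0% = DMSO only wells and 100% = 3 µM Δ7-dafachronic acid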
An asterisk follows results filed as active; nt = no result given.

SMILES	hcDAF12 agonist	hgDAF-12 ag	DAX1 inh-1	DAX1 inh-2	ssDAF12 agonist	DAX1 inh confirm	SF1 mutant ctr	LXR ag	hcDAF12 ag
CCc1cc(-c2ccc3c(c2)COc2c4ccccc4nn2-3)on1	7.0*	8.1	4.5*	2.1	0.3	11.0*	5.1*	1.9	9.3*
CN(C)c1ccc(-c2nc3ccccc3c(=O)[nH]2)cc1	10.5*	14.6*	5.0*	-4.2	0.8	15.4*	4.5*	2.2	12.4*
CCN(CC)S(=O)(=O)c1ccc(-c2nnc(SCC(N)=O)n2CC)cc1	1.9	1.2	0.1	0.7	-1.0	nt	nt	nt	nt
CCOC(=O)[C@@]12CCCC3=C1N(CCC3)C(=O)[C@H]2CC(=O)N1CCN(C(=O)C2CC2)CC1	-2.9	0.6	0.2	nt	-0.5	nt	nt	nt	nt
COc1ccc(C(=O)OCCCN(C)C2CN(Cc3cn(Cc4ccccc4F)nn3)S(=O)(=O)C2)cc1OC (stereo unspecified)	-3.4	5.0	-1.0	nt	-1.8	nt	nt	nt	nt
Cc1cc(C)c2cc(C(=O)N3CCC(C(=O)c4ccc(F)cc4)CC3)[nH]c2c1	-2.3	-2.5	-0.6	-1.4	-1.4	nt	nt	nt	nt
O=C(OCC(=O)c1c[nH]c2ccccc12)c1cc2ccccc2cc1O	8.0*	0.7	-0.4	-1.0	-1.1	nt	nt	-0.3	3.7
O=C(Nc1cccc(O)c1)C(=O)Nc1ccccn1	8.2*	8.7	6.1*	-2.3	-0.3	10.0*	5.6*	1.2	4.2
COc1c(C(=O)Nc2nnc(C3CC3)s2)csc1Cl	8.1*	10.3	7.0*	2.0	2.1*	6.2*	9.1*	0.6	9.5*
O=C(Nc1ccc(N2CCCC2)cc1)c1cccc(F)c1	8.8*	11.1*	4.6*	3.0	0.1	10.4*	2.3	1.2	5.7*
CC(C)c1cc(C(=O)Nc2ccc3c(c2)OCO3)no1	12.5*	8.4	6.4*	1.5	2.0*	15.7*	7.1*	1.2	7.9*
Cc1ccccc1-c1nc(-c2ccc(Br)o2)no1	17.2*	10.4	0.8	3.9	2.3*	nt	nt	1.1	12.1*
Cn1c(Cc2cccs2)nnc1SCC(=O)Nc1ccc(OCc2ccccc2)cc1	-1.8	0.4	2.4	nt	-1.7	nt	nt	nt	nt
O=C(CCN1C(=O)NC2(CCCC2)C1=O)Nc1ccc(-c2nc3ccccc3s2)cc1	7.7*	13.1*	5.8*	-1.0	1.0*	12.8*	5.8*	1.3	7.6*
Cc1ccc(NC(=O)CNC(=O)c2sc3ccccc3c2Cl)nc1	7.0*	6.0	4.6*	2.5	0.2	4.8*	3.4*	0.0	3.2
CCOC(=O)C1=NOC(C(C)=O)(C(=O)N2CCOCC2)C1 (stereo unspecified)	-0.8	-1.6	0.2	nt	-0.2	nt	nt	nt	nt
Cc1cc(C(=O)COC(=O)C2=COCCO2)c(C)n1-c1cccc(F)c1	7.2*	10.9*	9.3*	1.3	1.0*	13.2*	4.0*	1.1	4.0
CCOC(=O)c1c(C)[nH]c(C(=O)OCC(=O)Nc2cccnc2Cl)c1C	-1.7	-3.1	-2.1	-0.1	-1.2	nt	nt	nt	nt
CCC[C@H]1[C@@H](NCc2ccccc2)CC[C@@]23CCCN2C(=O)CCC[C@@H]13	-1.9	1.6	nt	nt	-2.0	nt	nt	nt	nt
COc1ccc(-n2ncc3c(NCC(C)C)ncnc32)cc1	9.8*	10.6*	5.0*	0.3	0.7	12.8*	4.1*	1.7	5.7*
CC(=O)OCC(=O)N1N=C(c2ccc3ccccc3c2)CC1c1ccccc1 (stereo unspecified)	-1.8	-0.2	0.5	-0.9	-2.1	nt	nt	nt	nt
C[C@H](CO)N1C[C@H](C)[C@@H](CN(C)S(=O)(=O)c2ccccc2)Oc2ccc(NC(=O)C3CCCCC3)cc2C1=O	-0.6	-1.6	-0.1	-0.4	-1.4	nt	nt	nt	nt
C=CCN(C(=O)[C@@H](C)[C@@H](O)c1ccc(C(C)=O)cc1)c1ccccc1	-2.9	-1.4	-0.5	nt	-0.8	nt	nt	nt	nt
